In the library only some 1.2% were active in any assay of this set; here they are far more common.
C2C12 statin = suppressors of simvastatin-induced myotoxicity in C2C12 myotubes | ATP luminescence, 48 h; scaled: DMSO 0, geranylgeraniol control 100 | rescue of ATP level, % at 7.49 µM | actives 0.78% (n = 330,000) | AID 602340;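 active = mean ATP rescue above about 67%, or every replicate alone reaching that limit, limit read from the data, passing the limit was not always enough; inconclusive = no clear call, values can overlap the other calls; inactive = mean under the limit and some replicate under it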;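 note: myotubes were challenged with 10 µM simvastatin during compound exposure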
NSD2 HMT inh = blocks human histone methyltransferase NSD2; O96028; NSD2 peptide methylation, AlphaScreen, 120 min; inhibition, % at 12.5 µM; actives 0.54% (n = 310,000); AID 743445; in the data active = inhibition above about 50%
miR-122 sensor = blocks miR-122 activity in Huh7 sensor cells | Huh7 miR-122 Renilla luciferase sensor, 48 h; neutral wells = 0, positive control = 100 | activation (reporter increase), % at 12.5 µM | actives 0.3% (n = 340,000);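 active = mean replicate activation score at least 90 and every replicate individually at or above 90; inconclusive = only one of the two criteria met; inactive = neither criterion met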;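 note: higher luciferase means less miR-122 activity so hits act as miR-122 inhibitors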
PglD DTNB = inhibitors of Campylobacter jejuni PglD acetyltransferase; actives 0.098% (n = 360,000); purified PglD enzyme, DTNB colorimetric CoA detection; inhibition, % at 12.5 µM; AID 602405; in the data active = inhibition above about 16%, passing the limit was not always enough; inconclusive = no clear call, values can overlap the other calls
Each line names hits and unclear results; the compound was inactive in the other large screens; [ ] = dose if it differs, or a comment.

CCOc1ccccc1NC(=O)c1ccc(OCC)c([N+](=O)[O-])c1	none (no result: C2C12 statin, miR-122 sensor, PglD DTNB)
C[C@H]1CCCCO[C@H](CN(C)C(=O)c2ccncc2)[C@@H](C)CN([C@@H](C)CO)C(=O)c2cc(NS(=O)(=O)c3cn(C)cn3)ccc2O1	none (no result: C2C12 statin, NSD2 HMT inh)
C[C@@H]1CCCCO[C@@H](CN(C)S(C)(=O)=O)[C@H](C)CN([C@@H](C)CO)C(=O)c2cc(NS(=O)(=O)c3ccc(Cl)cc3)ccc2O1	none (no result: NSD2 HMT inh)
O=C(CSc1nnc(CNc2ccc(F)cc2)n1Cc1ccccc1)N1CCOCC1	C2C12 statin 101.9
C[C@H](CO)N1C[C@H](C)[C@@H](CN(C)Cc2ccc(Cl)c(Cl)c2)Oc2ccc(NC(=O)Cc3cn(C)c4ccccc34)cc2CC1=O	C2C12 statin 127 (no result: NSD2 HMT inh)
Cc1[nH][nH]c(=O)c1C(c1ccc(-c2ccc(Cl)c(Cl)c2)o1)c1c(C)[nH][nH]c1=O	none (no result: NSD2 HMT inh)
C[C@@H]1CN([C@H](C)CO)C(=O)Cc2cc(NS(=O)(=O)c3ccc(F)cc3)ccc2O[C@H]1CN(C)CC1CCCCC1	C2C12 statin 108 (no result: NSD2 HMT inh)
C[C@@H]1CN([C@@H](C)CO)C(=O)Cc2cc(NC(=O)CCC(F)(F)F)ccc2O[C@H]1CN(C)Cc1ccc(C(F)(F)F)cc1	none (no result: NSD2 HMT inh)
Cc1cc(S(=O)(=O)NCC(c2ccccc2)c2ccccc2)ccc1-n1cnnn1	miR-122 sensor 125
Fc1ccc(CSc2nnc(CN3CCOCC3)n2-c2ccccc2)c(Cl)c1	C2C12 statin 103
COc1ccc(S(=O)(=O)N2CCN(C(=O)c3cccs3)CC2)cc1	none
FC(F)(F)c1nc2ccccc2n2c(-c3ccc(Cl)cc3Cl)nnc12	C2C12 statin 84
N#C[C@@H]1[C@@H](c2ccc(-c3ccc(F)cc3)cc2)[C@H](CO)N1C(=O)Cc1ccccc1	C2C12 statin 75 (no result: NSD2 HMT inh, miR-122 sensor)
C[C@H]1CN([C@@H](C)CO)C(=O)c2cc(NC(=O)Cn3cnnn3)ccc2O[C@@H]1CN(C)Cc1ccc(C(=O)Nc2ccccc2N)cc1	none (no result: NSD2 HMT inh)
COc1cccc(NC(=O)Nc2ccc3c(c2)C(=O)N(C)[C@H]2CC[C@H](CC(=O)O)O[C@@H]2CO3)c1	none (no result: NSD2 HMT inh)
N#Cc1cnn(Cc2ccccc2)c1N	C2C12 statin 112
COc1ccccc1-c1cc(C(F)(F)F)nc(S(=O)(=O)CCCC(=O)N2CCOCC2)n1	C2C12 statin 90
O=C(NCc1ccco1)c1ccccc1NS(=O)(=O)c1cccs1	none (no result: C2C12 statin, miR-122 sensor, PglD DTNB)
CC(C)CC#Cc1ccc2c(c1)O[C@@H](CN(C)C(=O)C1CCC1)[C@@H](C)CN([C@H](C)CO)S2(=O)=O	miR-122 sensor 157.3[16.7 µM] (no result: NSD2 HMT inh)
C[C@@H]1CCCCO[C@@H](CN(C)Cc2ccncc2)[C@H](C)CN([C@H](C)CO)C(=O)c2cc(NC(=O)Nc3ccc4c(c3)OCO4)ccc2O1	none (no result: C2C12 statin, NSD2 HMT inh)
Cc1ccc(N(CC(=O)NCc2cccs2)S(=O)(=O)c2cccs2)cc1	miR-122 sensor 182
O=c1ccc2[n+]([O-])c3ccc(O)cc3oc-2c1	NSD2 HMT inh 102 (no result: C2C12 statin, miR-122 sensor, PglD DTNB)
CCN(CC)c1ccc(NC(=O)c2cc3ccccc3o2)c(C)c1	C2C12 statin 159
C[C@@H]1CCCCO[C@H](CN(C)C(=O)NC2CCCCC2)[C@H](C)CN([C@@H](C)CO)C(=O)c2cc(NS(=O)(=O)c3cccs3)ccc2O1	C2C12 statin 92 (no result: NSD2 HMT inh)
COc1ccc(C(CNC(=O)C(CCSC)NC(=O)c2ccccc2Cl)N2CCOCC2)cc1 (configuration not stated)	none
Cc1cc(C=O)c(C)n1-c1ccc(N2CCCCC2)c([N+](=O)[O-])c1	NSD2 HMT inh 65
C=CCSc1nc(C)c2cc(C)cc(C)c2n1	C2C12 statin 133
CCCCCC/C(C)=C1/SC(=S)NC1=O	none
Cc1ccc(S(=O)(=O)N(CC(=O)NCc2cccs2)c2ccccc2)cc1	none
COc1ccccc1N1CCN(C2CCN(C(=O)c3ccc(F)cc3)CC2)CC1	none (no result: C2C12 statin)
COC(CN(C(=O)CCl)C(C(=O)NC1CCCCC1)c1ccc(Cl)cc1)OC (configuration not stated)	C2C12 statin 71
C[C@@H]1CN([C@@H](C)CO)C(=O)c2cc(NC(=O)Nc3cccc4ccccc34)ccc2O[C@@H]1CN(C)Cc1ccc(C(=O)Nc2ccccc2N)cc1	C2C12 statin 136.5 (no result: NSD2 HMT inh)
S=C(Nc1ccccc1Cl)N(CCCN1CCOCC1)Cc1ccccn1	none
O=C(N[C@H]1CC[C@H](CCNC(=O)C2CCCC2)O[C@H]1CO)c1ccccn1	none (no result: NSD2 HMT inh)
C[C@@H]1CN([C@H](C)CO)C(=O)Cc2cc(NS(=O)(=O)c3ccc(Cl)cc3)ccc2O[C@H]1CN(C)Cc1ccccc1	C2C12 statin 96 (no result: NSD2 HMT inh)
O=C(NNc1ccc(Cl)cc1)c1c(F)cccc1Cl	none (no result: PglD DTNB)
CC(C)CC#Cc1cnc2c(c1)C(=O)N([C@H](C)CO)C[C@@H](C)[C@@H](CN(C)S(=O)(=O)c1cn(C)cn1)O2	none (no result: NSD2 HMT inh)
C[C@@H]1CCCCO[C@@H](CN(C)S(=O)(=O)c2ccc(F)cc2)[C@H](C)CN([C@@H](C)CO)C(=O)c2cc(NC(=O)NC3CCCCC3)ccc2O1	none (no result: C2C12 statin, NSD2 HMT inh)
Clc1ccc(Sc2oc(/C=N/n3cnnc3)cc2Br)cc1	C2C12 statin 149
O=C(c1ccccc1)c1ccc(-c2ccc(O)cc2)cc1	miR-122 sensor 91.7
Cc1ccc(C)c(NC(=O)C2CC3c4ccccc4C2c2ccccc23)c1 (configuration not stated)	C2C12 statin 130
Cc1ccc(NC(=O)C(=S)NCc2ccco2)cc1	C2C12 statin 135.4
C/C=C/c1ccc2c(c1)O[C@H](CN(C)Cc1ccc(F)cc1)[C@H](C)CN([C@H](C)CO)S2(=O)=O	none (no result: NSD2 HMT inh)
C[C@@H]1CN([C@H](C)CO)S(=O)(=O)c2ccc(C#CC3CC3)cc2O[C@H]1CN(C)C	none (no result: NSD2 HMT inh)
C[C@H]1CN([C@@H](C)CO)C(=O)c2cc(NC(=O)Cc3cn(C)c4ccccc34)ccc2O[C@H]1CN(C)Cc1ccc(C(=O)Nc2ccccc2N)cc1	C2C12 statin 86.3 (no result: NSD2 HMT inh)
C[C@@H]1CN([C@@H](C)CO)C(=O)c2cc(C#Cc3ccncc3)cnc2O[C@H]1CN(C)CC1CCCC1	none (no result: NSD2 HMT inh)
COc1ccc(C#Cc2ccc3c(c2)[C@]2(C(=O)N3)[C@H](C(=O)Nc3nc4ccccc4s3)[C@H]3C(=O)O[C@H](c4ccccc4)[C@H](c4ccccc4)N3[C@@H]2c2ccccc2OCCO)cc1	none (no result: C2C12 statin, NSD2 HMT inh, miR-122 sensor)
CN(C)c1cccc2c1c(NS(=O)(=O)c1cn(C)cn1)nn2C	NSD2 HMT inh 78
C[C@@H]1CN([C@H](C)CO)C(=O)c2cc(NS(=O)(=O)c3ccc(F)cc3)ccc2O[C@@H]1CN(C)Cc1ccc(-c2ccccc2)cc1	C2C12 statin inconclusive (no result: NSD2 HMT inh)
C[C@@H]1CCCCO[C@@H](CN(C)C(=O)c2ccccc2)[C@H](C)CN([C@@H](C)CO)C(=O)c2cc(NS(=O)(=O)c3cccs3)ccc2O1	C2C12 statin 90 (no result: NSD2 HMT inh)
CCCNC(=O)N1C[C@@H](C)[C@H](OC)CN(C)C(=O)c2cc(NC(=O)C3CCC3)ccc2OC[C@@H]1C	none (no result: NSD2 HMT inh, PglD DTNB)
CCOC(=O)c1ccc(S(=O)(=O)N2CCN(C(C)=O)CC2)cc1	none
COc1ccc(S(=O)(=O)N(C)C[C@@H]2Oc3ccc(NS(=O)(=O)c4ccc(Cl)cc4)cc3CC(=O)N([C@@H](C)CO)C[C@H]2C)cc1	C2C12 statin 73 (no result: NSD2 HMT inh)
C[C@@H]1CN([C@H](C)CO)C(=O)c2cc(-c3cccc(C#N)c3)cnc2O[C@H]1CN(C)Cc1cccnc1	none (no result: NSD2 HMT inh)
CCCNC(=O)Cn1c(=O)n(CC(=O)N2CCCCC2)c(=O)c2sccc21	none (no result: PglD DTNB)
Cc1ccc(CC(=S)N2CCOCC2)cc1	C2C12 statin 124
CCN(CC)S(=O)(=O)c1cc(NS(=O)(=O)c2cc(Cl)ccc2Cl)ccc1C	miR-122 sensor 392 (no result: C2C12 statin)
O=C(c1cn(Cc2ccccc2)nc1-c1ccc(Cl)cc1)N1CCN(c2ccccn2)CC1	miR-122 sensor 120

Assay outcomes: PubChem, Broad Institute
